# Pf apPOL inh = Pf-apPOL DNA polymerase inhibition; Recombinant Pf-apPOL, molecular beacon fluorescence, 1.5 h; inhibition, % at 10 µM; hit rate 0.25% among 210,000; AID 1794808
# mHTT-CaM PPI inh = inhibitors of human mutant huntingtin-calmodulin interaction | P42858 | AlphaScreen His-mHTT/GST-CaM binding, luminescence | inhibition, % at 15 µM | hit rate 3.6% among 190,000 | AID 1671202;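 further: 0% = both proteins with DMSO and 100% = one protein alone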
# Numbers without * were called inactive; x = no result given; + = active, no number. Rows were chosen to be rich in hits. Some 3.6% of all compounds tested hit in one or more screens of this group. No stated cut-off is given here; in the data, active means inhibition above about 50%; inactive means the rest.
SMILES,Pf apPOL inh,mHTT-CaM PPI inh
CCOc1ccc(CCNC(=O)Cn2nnc(-c3ccc(F)cc3)n2)cc1OCC,-41.0,-1.0
Cc1ccc(C2=NN(C(=O)CN(C)C(=O)C3CC3)C(c3ccccc3)C2)cc1C (stereo not given),-2.8,27.3
Cc1ccc(NC(=O)Cn2cccc2-c2nnc(C3CCC3)o2)cc1F,0.4,0.4
Cc1ccccc1NCN1C(=O)S/C(=C\c2ccc(F)cc2)C1=O,-4.8,28.0
CC(Cc1ccco1)NC(=O)C1CCN(Cc2cn(C)c3ccc(Cl)cc23)CC1 (stereo not given),-1.5,2.1
CC(=O)Nc1ccc(Nc2nnc(-c3ccc(O)cc3)c3ccccc23)cc1,-71.2,33.0
CCSC1=N/C(=C\c2c(OC)cc(OC)cc2OC)C(=O)S1,-80.8,43.0
CC(C)CC(=O)NCC#CCOc1ccc2c(c1)OCO2,-8.0,4.0
O=C(Cc1ccccc1)Nc1ccc2c(c1)oc1ccccc12,-0.3,-1.0
COc1ccc(-c2coc3cc(OC(=O)C(C)(C)C)ccc3c2=O)cc1,-12.8,-1.7
O=C(O)c1cccc(N2C(=O)/C(=C/c3ccc([N+](=O)[O-])cc3)C=C2c2ccccc2)c1,2.7,18.0
COc1cc(Cl)cc(/C=C2\C(=O)Nc3ccc(Br)cc32)c1OC,-3.3,57.0*
COc1ccc(CC(=O)Nc2ccc(Nc3ccccc3)cc2)cc1OC,-7.0,62.2*
Cc1ccc2c(C)nc(N=C(N)N)nc2c1,4.7,7.3
Cc1ccc(-n2nc3ccc(NC(=O)c4ccco4)cc3n2)cc1Cl,9.9,7.0
COc1cccc(C2=NC3(CCN(C)CC3)NC(c3cccc(OC)c3O)C2)c1 (stereo not given),-1.4,25.3
Cc1ccc(N2NC(=O)/C(=C\c3ccc(C)c([N+](=O)[O-])c3)C2=O)cc1Cl,-7.7,62.0*
Cc1ccc(CNC(=O)c2cnn3c(C)c(Cc4ccc(Cl)cc4)c(C)nc23)cc1,-3.3,-16.0
O=C1CC(N2CCOCC2)C(=O)N1c1ccc(F)cc1 (stereo not given),-2.8,-3.0
Cc1ccc(C)c(S(=O)(=O)NCCC2CCN(C(=O)c3ccc(F)cc3)CC2)c1,1.5,61.1*
Cc1cccc(-c2noc(C3CCCN3C(=O)COc3ccc(Cl)cc3C)n2)c1 (stereo not given),-3.5,76.4*
CC1=NN(c2ccc(F)cc2)C(=O)/C1=C/c1ccc(N(C)C)cc1,-2.4,10.0
Cc1ccc(-c2csc(NC(=O)c3ccc(Br)s3)n2)o1,-0.5,12.9
Cc1ccc(Cl)cc1-c1ccc(/C=C/[N+](=O)[O-])o1,-0.1,77.4*
COc1cc(C(=O)Nc2ccc3c(c2)ncn3-c2ccc(C)cc2)cc(OC)c1OC,-3.0,53.0*
SMILES,Pf apPOL inh,mHTT-CaM PPI inh
OCCCn1c(-c2ccc(Cl)s2)csc1=Nc1ccccc1,19.1,41.0
CC(C)C[C@@H](COCc1cccc(C(F)(F)F)c1)N1CCN(C(=O)c2ccc(C(F)(F)F)cc2)CCC1=O,-0.4,89.2*
COc1ccc(C2CC(c3cccc(F)c3)=NN2C(=O)CN2CCOCC2)cc1 (stereo not given),-4.6,73.7*
CC(C)c1cc(C2CCCN2Cc2cc(Br)ccc2O)on1 (stereo not given),1.1,-29.9
O=C(Nc1ccc(F)cc1)N1CC2CCCN2c2ccccc21 (stereo not given),3.5,13.9
C[C@H]1[C@@H]2C[C@H]([C@H]3CCCCN31)[C@H](OC(=O)Nc1ccc(C(F)(F)F)cc1)C2,-2.9,76.3*
COc1ccc(NC(=O)N2CCN(C)c3ccccc32)cc1,-2.8,36.1
COCCNC(=O)c1cnn2c3c(cnc12)CC(C)CC3 (stereo not given),-1.7,-6.2
CCN(CC)C(=O)COc1ccc(-c2nnc(NCc3ccccc3)c3ccccc23)cc1,-76.9,99.0*
O=C(CN1C(=O)c2cccc([N+](=O)[O-])c2C1=O)Nc1ccc(Cl)c(Cl)c1,1.1,1.0
Cc1cc(C)nc(NC2=NCC(=O)N2c2ccc(F)cc2)n1,-6.7,2.0
COc1cccc(-c2nc(C3CCN(C(=O)c4cccc(N(C)C)c4)CC3)no2)c1,3.0,52.7*
CCc1ccc(S(=O)(=O)N2CCC(c3nc4cccnc4n3CC)C2)cc1 (stereo not given),-3.1,-4.5
CC1(C)c2ccccc2N(CC(N)=O)C12C=Cc1cc([N+](=O)[O-])ccc1O2 (stereo not given),4.1,85.0*
CCC(=O)NCc1csc(C2CCN(C(=O)COc3ccccc3)CC2)n1,-4.1,-1.0
COc1ccc(N2CCN(C(=O)CN(C)S(=O)(=O)c3ccc(Cl)cc3)CC2)cc1,88.7*,16.8
CC(NC(=O)c1cc2c(=O)n3ccccc3nc2n(Cc2ccco2)c1=N)c1ccccc1 (stereo not given),-2.2,51.0*
O=S(=O)(Cc1ccc(F)cc1)Cc1noc(-c2ccno2)n1,-6.2,x
COc1ccc(NC(=O)c2cc3c(CO)cnc(C)c3oc2=Nc2cc(Cl)ccc2OC)cc1,-5.0,-1.0
O=S(=O)(NCCSC1CCCCC1)c1ccc2c(c1)OCCO2,2.7,-3.5
CC1(C)CC(=O)C2=C(C1)NC1=C(C(=O)c3ccccc31)C2c1ccc(F)cc1 (stereo not given),-6.3,62.0*
COc1cccc(/C=C2\C(=O)Nc3ccc(Br)cc32)c1OC,4.2,89.0*
N#CC1=C(N)Oc2n[nH]c(C34CC5CC(CC(C5)C3)C4)c2C1c1ccc(O)cc1 (stereo not given),7.5,29.0
c1ccc(-c2csc(NCc3ccco3)n2)cc1,-8.6,24.2
Cc1[nH]c2ccc(C(=O)O)cc2c(=O)c1CCC(=O)O,-4.3,-6.1
SMILES,Pf apPOL inh,mHTT-CaM PPI inh
Cn1cccc1/C=N/Nc1ccc(F)cc1,x,+
CCN(CC)S(=O)(=O)c1ccc2[nH]cc(C(=O)NCCCN3CCCC3=O)c(=O)c2c1,-23.8,51.0*
COc1cccc(C(=O)N2CCc3c(c(C(=O)NCc4ccc(F)cc4)nn3C)C2)c1,-13.9,86.0*
Cc1c(Cl)cccc1N=CC1=C(O)CC(C)(C)CC1=O,-4.9,-6.0
CC1(C)CC(=O)C2=C(C1)N=C1c3ccccc3C(=O)C1C2c1ccc(Cl)cc1 (stereo not given),-3.4,68.0*
Cn1c(SCC(=O)n2c3c(c4ccccc42)CCCC3)nnc1-c1ccc(N)cc1,-3.2,16.1
O=C(NCCCN1CCOCC1)c1cc2nc(-c3cccs3)cc(C(F)(F)Cl)n2n1,-4.1,25.0
O=C(NCCCn1ccnc1)C(=O)Nc1ccc(F)c(Cl)c1,-1.9,69.9*
O=C(c1ccc(OCC2CCCN(C(=O)C3CCCCC3)C2)cc1)N1CCCCC1 (stereo not given),-5.2,15.6
CN1CCN(CCNC(=O)C2CCN(c3ccc(N4CCCCC4)nn3)CC2)CC1,-6.5,-9.2
c1ccc(Nc2nc(-c3cccnc3)cs2)nc1,-5.4,12.0
C=CSc1sc(Cl)c(N2CCC3(CC2)OCCO3)c1[N+](=O)[O-],4.8,67.0*
Oc1c(Br)cc(Br)cc1C=Nc1ccc(F)cc1,x,4.9
O=C(NC1CC1)c1cc(-c2cccnc2)nc2ccccc12,-8.4,-15.0
CCNc1cc(N2CCCC(CCC(=O)Nc3cc(C)ccc3OC)C2)ncn1 (stereo not given),1.2,55.5*
C=CCNC(=O)c1oc2ccc(S(=O)(=O)N3CCCCCC3)cc2c1C,-10.0,-6.0
COc1cccc(NC(=O)N2CCC3(CC2)Nc2cc(F)ccc2-n2cccc23)c1,-6.3,46.6
O=C(O)Cn1c2ccccc2c2nnc(SCC(=O)Nc3cccc(Br)c3)nc21,-3.0,25.0

# Screens: PubChem BioAssay, University of Kansas High Throughput Screening Laboratory
